# Laboratory results taken from PubChem BioAssay (Tox21).
# Values without a mark were called inactive. Inconclusive results are not listed. A call without a number means that no potency is given here. Activity calls are given as the source filed them. Unless noted, calls come from the whole dose curve.
# Legend:
# [1] = Nuclear factor erythroid 2-related factor 2/antioxidant responsive element (Nrf2/ARE) small molecule agonists: qHTS cell viability counter screen in human keratinocytes (AID 1919968; active = well fitted curve in the direction sought with a large enough effect in the repeat runs; an effect the other way counts as inactive or inconclusive; note: nearly all actives have a fitted effect of over 55% in size)
# Method in brief: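 Cells of the KeratinoSens line were plated at 1,500 per well and left for 5 h before compound transfer from DMSO stocks. After a 23 h incubation (37 C, 5% CO2), CellTiter-Fluor was added. Signal was taken as fluorescence intensity 1 h later.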
# [2] = Nuclear factor erythroid 2-related factor 2/antioxidant responsive element (Nrf2/ARE) small molecule agonists: luciferase reporter gene qHTS assay in human keratinocytes (AID 1919969); note: nearly all actives have a fitted effect of over 35% in size; note: potency is the fitted concentration of half-maximal effect
# [3] = target: Gonadotropin-releasing hormone receptor (Homo sapiens) (UniProt P30968); test: Human gonadotropin-releasing hormone receptor (GnRHR) small molecule agonists, calcium flux assay in GnRHR-HEK293 cells (AID 1920063); note: nearly all actives have a fitted effect of over 35% in size
# Method in brief: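 Compounds dissolved in DMSO are pin-transferred onto dye-loaded GnRHR-HEK293 cells, which were seeded 18 h before at 37 C/5% CO2. Calcium signal is read as fluorescence intensity at 1 s intervals for 3 min.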
# [4] = target: KiSS-1 receptor (Homo sapiens) (UniProt Q969F8); test: Human kisspeptin (KISS1R) small molecule agonists, calcium flux assay in KISS1R-HEK293 cells (AID 1920064; active = well fitted curve in the direction sought with a large enough effect in the repeat runs; an effect the other way counts as inactive or inconclusive)
# Method in brief: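 Cell line: HEK293, stable human KISS1R. Dye loading 1 h at 37 C after 18 h culture. Read: kinetic fluorescence, 480/540 nm, 3 min at 1 s intervals.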
# [5] = G protein-coupled receptor (GPCR) small molecule agonists, calcium flux assay: HEK293 wild type cell line counter screen (AID 1920065)
# Method in brief: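 Tox21 10K compounds, 15 concentrations each in triplicate, pin-transferred in DMSO onto dye-loaded cells; kinetic read at 480/540 nm for 3 min, 1 s intervals.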
# [6] = p53 small molecule agonists, cell-based qHTS assay with human liver microsomes (AID 1963577)
# Method in brief: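 p53RE-bla cells, 4,000/well, compound added after 5 h, with human liver microsomes 0.5 mg/mL and NADPH 0.5 mg/mL final; 16 h at 37 C, then LiveBLAzer 2 h RT, fluorescence.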
# [7] = p53 small molecule agonists, cell-based qHTS assay with rat liver microsomes (AID 1963578)
# Method in brief: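 p53RE-bla cells, 4,000/well, pre-incubated 5 h, then given compounds plus rat liver microsomes (0.5 mg/mL final) and NADPH (0.5 mg/mL final). Incubation 16 h at 37 C; beta-lactamase reporter read by LiveBLAzer fluorescence after 2 h at room temperature.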
# [8] = p53 small molecule agonists, cell-based qHTS assay with human liver microsomes: qHTS cell viability counter screen (AID 1963579); note: nearly all actives have a fitted effect of over 45% in size
# Method in brief: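 p53RE-bla cells, 4,000/well, dosed 5 hours after plating, with human liver microsomes (0.5 mg/mL final) plus NADPH (0.5 mg/mL final), 16 hours at 37 C. Viability read as CellTiter-Glo luminescence after 30 min at room temperature.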
# [9] = p53 small molecule agonists, cell-based qHTS assay with rat liver microsomes: qHTS cell viability counter screen (AID 1963580); note: nearly all actives have a fitted effect of over 45% in size
# Method in brief: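 Rat liver microsome (0.5 mg/mL final) and NADPH (0.5 mg/mL final) co-incubation with compounds for 16 h at 37 C on HCT-116 p53RE-bla cells; cytotoxicity taken from intracellular ATP luminescence.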
# [10] = p53 small molecule agonists, cell-based qHTS assay: qHTS cell viability counter screen (AID 1963581); note: nearly all actives have a fitted effect of over 45% in size
# Method in brief: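 ATP content measured by luminescence in HCT-116 p53RE-bla cells treated 16 h at 37 C, same wells as the reporter screen.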
# [11] = p53 small molecule agonists, cell-based qHTS assay (AID 1963582; active = well fitted activation curve with a large enough effect in the signal ratio in the repeat runs, not every such curve was filed as active; the % refers to the signal ratio)
# Method in brief: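 16 h compound exposure (37 C) of p53 response element–bla cells, preceded by 5 h recovery at 37 C/5% CO2; read-out via LiveBLAzer B/G FRET substrate, 2 h RT, fluorescence intensity.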
# [12] = target: 5-hydroxytryptamine receptor 2A (Homo sapiens) (UniProt P28223); test: 5-hydroxytryptamine receptor 2A (HTR2A) small molecule antagonists, cell-based qHTS assay (AID 1963586); note: nearly all actives have a fitted effect of over 45% in size
# Method in brief: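 CHO cells stably expressing human HTR2A were plated for 18 h at 37 C, then loaded with calcium dye for 1 h. Compounds were preincubated 5 min at room temperature before DOI (4 nM solution) was added. Kinetic fluorescence was read for 3 min.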
# [13] = target: 5-hydroxytryptamine receptor 2A (Homo sapiens) (UniProt P28223); test: 5-hydroxytryptamine receptor 2A (HTR2A) small molecule agonists, cell-based qHTS assay (AID 1963587); note: nearly all actives have a fitted effect of over 30% in size
# Method in brief: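 Kinetic calcium-flux fluorescence (2 min, 1 sec intervals) after compound addition in agonist mode. HTR2A-CHO cells were cultured 18 h, then dye-loaded 1 h at 37 C.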
# [14] = target: Muscarinic acetylcholine receptor M1 (Homo sapiens) (UniProt P11229); test: Cholinergic receptor muscarinic 1 (CHRM1) small molecule antagonists, cell-based qHTS assay (AID 1963588); note: nearly all actives have a fitted effect of over 40% in size
# Method in brief: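 Compounds were tested at 15 concentrations in three independent runs. Dye-loaded CHRM1-CHO cells were exposed 5 min at room temperature before stimulation by acetylcholine added at 50nM. Intracellular calcium was read kinetically on FDSS for 3 min.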
# [15] = target: Muscarinic acetylcholine receptor M1 (Homo sapiens) (UniProt P11229); test: Cholinergic receptor muscarinic 1 (CHRM1) small molecule agonists, cell-based qHTS assay (AID 1963589); note: nearly all actives have a fitted effect of over 35% in size
# Method in brief: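 Homogeneous fluorescence calcium flux, agonist mode. Human M1-expressing CHO cells; compound dosed at 15 concentrations, three independent runs; signal sampled every 1 sec.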
# [16] = cAMP Responsive Elements (CRE) small molecule agonists, cell-based qHTS assay (AID 1963590)
# Method in brief: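 HEK 293T cells stably bearing CRE-bla were plated at 2,000 cells per well and rested 18 h. Compounds, positive controls or DMSO were added for 3 h at 37 C. LiveBLAzer B/G substrate was then loaded for 2 h at room temperature.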
# [17] = cAMP Responsive Elements (CRE) small molecule antagonists, cell-based qHTS assay (AID 1963591; active = well fitted inhibition curve with a large enough effect in the signal ratio in the repeat runs, not every such curve was filed as active; the % refers to the signal ratio)
# Method in brief: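 First, CRE-bla HEK293T cells settled 18 h at 37 C. Next, compound and 0.25 uM final NKH477 were applied for 3 h. Last, LiveBLAzer B/G substrate was loaded for 2 h at room temperature.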
# [18] = target: Beta-2 adrenergic receptor (Homo sapiens) (UniProt P07550); test: Adrenergic beta2 receptor (ADRB2) small molecule antagonists, cell-based qHTS assay (AID 1963592); note: series mostly up to about 92 µM; nearly all actives have a fitted effect of over 50% in size
# Method in brief: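 Assay format: CHO-ADRB2 cells, 18-20hr seeding at 37C/5% CO2, then compound plus 1nM isoproterenol agonist mix for 0.5hr RT. Homogeneous time-resolved fluorescence cAMP detection after 1hr, expressed as 665/615 nm ratio.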
# [19] = target: D(2) dopamine receptor (Homo sapiens) (UniProt P14416); test: Dopamine D2 receptor (DRD2) small molecule agonists, cell-based qHTS assay (AID 1963594); note: nearly all actives have a fitted effect of over 35% in size
# Method in brief: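 cAMP accumulation in DRD2-HEK293 cells measured by HTRF after 1 h detection; compounds added 10 min before NKH477 (200nM […]) forskolin-analogue stimulation, 30 min at room temperature, with Ro20-1724 present at 0.1 mM final.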
# [20] = target: D(2) dopamine receptor (Homo sapiens) (UniProt P14416); test: Dopamine D2 receptor (DRD2) small molecule antagonists, cell-based qHTS assay (AID 1963595; active = well fitted inhibition curve with a large enough effect in the signal ratio in the repeat runs, with a control signal flat; the % refers to the signal ratio)
# Method in brief: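 Stable D2 receptor HEK293 line, 24 h after seeding. Compound preincubated 10 min, then quinpirole (12 nM) with forskolin analogue NKH477 (200 nM), 30 min, room temperature. Detection by time-resolved FRET of cAMP.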
# 5-hydroxytryptamine receptor 2A (Homo sapiens), sequence (P28223 whole entry, looked up): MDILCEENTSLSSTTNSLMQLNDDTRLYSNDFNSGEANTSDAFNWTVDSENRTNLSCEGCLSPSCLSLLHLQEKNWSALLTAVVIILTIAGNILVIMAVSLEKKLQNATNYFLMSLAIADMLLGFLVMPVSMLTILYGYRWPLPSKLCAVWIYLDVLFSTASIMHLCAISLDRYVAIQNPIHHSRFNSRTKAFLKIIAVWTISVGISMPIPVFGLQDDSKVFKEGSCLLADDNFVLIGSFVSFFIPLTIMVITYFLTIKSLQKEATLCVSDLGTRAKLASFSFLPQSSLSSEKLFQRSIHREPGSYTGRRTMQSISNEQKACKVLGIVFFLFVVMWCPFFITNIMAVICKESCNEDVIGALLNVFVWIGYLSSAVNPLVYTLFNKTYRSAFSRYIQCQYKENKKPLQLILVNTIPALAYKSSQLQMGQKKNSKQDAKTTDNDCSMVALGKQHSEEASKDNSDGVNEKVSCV
# D(2) dopamine receptor (Homo sapiens), sequence (P14416 whole entry, looked up): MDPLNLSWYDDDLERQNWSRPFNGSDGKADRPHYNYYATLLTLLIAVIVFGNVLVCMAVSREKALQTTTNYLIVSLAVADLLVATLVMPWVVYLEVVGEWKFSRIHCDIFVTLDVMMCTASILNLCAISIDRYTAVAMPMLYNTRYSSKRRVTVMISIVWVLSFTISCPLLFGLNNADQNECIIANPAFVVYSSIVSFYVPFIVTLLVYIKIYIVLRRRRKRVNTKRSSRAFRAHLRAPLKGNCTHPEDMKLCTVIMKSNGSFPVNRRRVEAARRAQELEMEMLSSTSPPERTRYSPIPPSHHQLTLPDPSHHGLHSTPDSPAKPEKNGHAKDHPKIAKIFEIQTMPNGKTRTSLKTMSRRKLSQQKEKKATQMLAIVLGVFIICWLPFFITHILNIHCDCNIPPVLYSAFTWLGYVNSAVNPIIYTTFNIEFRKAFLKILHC
# KiSS-1 receptor (Homo sapiens), sequence (Q969F8 whole entry, looked up): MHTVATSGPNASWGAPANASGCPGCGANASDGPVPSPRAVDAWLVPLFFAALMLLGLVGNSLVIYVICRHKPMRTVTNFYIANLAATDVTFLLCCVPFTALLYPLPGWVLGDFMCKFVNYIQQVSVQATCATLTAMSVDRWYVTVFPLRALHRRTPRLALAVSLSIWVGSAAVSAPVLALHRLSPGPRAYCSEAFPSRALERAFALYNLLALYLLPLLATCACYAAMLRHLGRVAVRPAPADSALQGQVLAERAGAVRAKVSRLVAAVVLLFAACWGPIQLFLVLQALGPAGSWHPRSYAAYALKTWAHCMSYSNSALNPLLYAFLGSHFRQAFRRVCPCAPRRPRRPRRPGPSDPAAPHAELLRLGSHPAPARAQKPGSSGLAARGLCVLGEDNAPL
# Beta-2 adrenergic receptor (Homo sapiens), sequence (P07550 whole entry, looked up): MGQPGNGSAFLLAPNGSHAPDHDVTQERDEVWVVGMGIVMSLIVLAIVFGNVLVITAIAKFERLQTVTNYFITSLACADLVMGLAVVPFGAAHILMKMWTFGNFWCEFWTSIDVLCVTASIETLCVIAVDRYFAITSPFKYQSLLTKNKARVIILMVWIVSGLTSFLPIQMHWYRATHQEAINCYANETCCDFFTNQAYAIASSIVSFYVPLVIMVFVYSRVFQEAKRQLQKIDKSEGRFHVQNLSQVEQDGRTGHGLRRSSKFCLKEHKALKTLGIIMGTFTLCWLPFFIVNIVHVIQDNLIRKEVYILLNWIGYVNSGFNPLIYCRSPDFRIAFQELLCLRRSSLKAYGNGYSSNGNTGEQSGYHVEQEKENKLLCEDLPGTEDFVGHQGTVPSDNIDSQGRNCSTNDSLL
# Gonadotropin-releasing hormone receptor (Homo sapiens), sequence (P30968 whole entry, looked up): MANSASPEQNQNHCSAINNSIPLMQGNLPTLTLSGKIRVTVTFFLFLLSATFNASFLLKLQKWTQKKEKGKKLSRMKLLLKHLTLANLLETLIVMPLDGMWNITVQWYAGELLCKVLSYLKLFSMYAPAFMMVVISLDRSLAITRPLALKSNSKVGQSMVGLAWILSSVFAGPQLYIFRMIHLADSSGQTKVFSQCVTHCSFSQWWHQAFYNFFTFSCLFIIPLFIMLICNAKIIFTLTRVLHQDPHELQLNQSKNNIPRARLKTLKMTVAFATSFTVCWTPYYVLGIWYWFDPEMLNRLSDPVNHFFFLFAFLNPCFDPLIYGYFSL
# Muscarinic acetylcholine receptor M1 (Homo sapiens), sequence (P11229 whole entry, looked up): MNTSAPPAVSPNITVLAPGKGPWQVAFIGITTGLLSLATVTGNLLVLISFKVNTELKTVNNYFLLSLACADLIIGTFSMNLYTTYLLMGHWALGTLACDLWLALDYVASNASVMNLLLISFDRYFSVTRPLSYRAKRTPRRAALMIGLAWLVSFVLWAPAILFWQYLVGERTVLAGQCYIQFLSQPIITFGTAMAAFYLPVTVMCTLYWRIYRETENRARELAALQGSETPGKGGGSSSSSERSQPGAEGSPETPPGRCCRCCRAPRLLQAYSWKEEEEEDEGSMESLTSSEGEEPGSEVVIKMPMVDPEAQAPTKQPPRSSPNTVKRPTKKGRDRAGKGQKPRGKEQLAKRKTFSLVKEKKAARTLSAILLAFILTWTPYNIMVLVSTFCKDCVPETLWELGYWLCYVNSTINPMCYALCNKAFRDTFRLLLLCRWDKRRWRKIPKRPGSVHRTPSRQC
smiles,measurement,setting,value
N#CN=C(N)N,Potency,[1],inactive
same,Potency,[2],inactive
same,Potency,[3],inactive
same,Potency,[4],inactive
same,Potency,[5],inactive
same,Potency,[6],inactive
same,Potency,[7],inactive
same,Potency,[8],inactive
same,Potency,[9],inactive
same,Potency,[10],inactive
same,Potency,[11],inactive
same,Potency,[12],inactive
same,Potency,[13],inactive
same,Potency,[14],inactive
same,Potency,[15],inactive
same,Potency,[16],inactive
same,Potency,[17],inactive
same,Potency,[18],inactive
same,Potency,[19],inactive
same,Potency,[20],inactive
Nc1ccc([As](=O)(O)O)cc1,Potency,[1],inactive
same,Potency,[2],inactive
same,Potency,[3],inactive
same,Potency,[4],inactive
same,Potency,[5],inactive
same,Potency,[6],inactive
same,Potency,[7],inactive
same,Potency,[8],inactive
same,Potency,[9],inactive
same,Potency,[10],inactive
same,Potency,[11],inactive
same,Potency,[12],inactive
same,Potency,[13],inactive
same,Potency,[14],inactive
same,Potency,[15],inactive
same,Potency,[16],inactive
same,Potency,[17],inactive
same,Potency,[18],inactive
same,Potency,[19],inactive
c1nc[nH]n1,Potency,[1],inactive
same,Potency,[2],inactive
same,Potency,[3],inactive
same,Potency,[4],inactive
same,Potency,[5],inactive
same,Potency,[6],inactive
same,Potency,[7],inactive
same,Potency,[8],inactive
same,Potency,[9],inactive
same,Potency,[10],inactive
same,Potency,[11],inactive
same,Potency,[12],inactive
same,Potency,[13],inactive
same,Potency,[14],inactive
same,Potency,[15],inactive
same,Potency,[16],inactive
same,Potency,[17],inactive
same,Potency,[18],inactive
same,Potency,[19],inactive
same,Potency,[20],inactive
CCCSC(=O)Cl,Potency,[1],inactive
same,Potency,[2],inactive
same,Potency,[3],inactive
same,Potency,[4],inactive
same,Potency,[5],inactive
same,Potency,[6],inactive
same,Potency,[7],inactive
same,Potency,[8],inactive
same,Potency,[9],inactive
same,Potency,[10],inactive
same,Potency,[11],inactive
same,Potency,[12],inactive
same,Potency,[13],inactive
same,Potency,[14],inactive
same,Potency,[15],inactive
same,Potency,[16],inactive
same,Potency,[17],inactive
same,Potency,[18],inactive
same,Potency,[19],inactive
same,Potency,[20],inactive
Cl/C=C\C[N+]12CN3CN(CN(C3)C1)C2,Potency,[1],inactive
same,Potency,[2],68.6 µM (active)
same,Potency,[3],inactive
same,Potency,[4],inactive
same,Potency,[5],inactive
same,Potency,[6],inactive
same,Potency,[7],inactive
same,Potency,[8],inactive
same,Potency,[9],inactive
same,Potency,[10],inactive
same,Potency,[11],inactive
same,Potency,[12],inactive
same,Potency,[13],inactive
same,Potency,[14],inactive
same,Potency,[15],inactive
same,Potency,[16],inactive
same,Potency,[17],inactive
same,Potency,[18],inactive
same,Potency,[19],inactive
same,Potency,[20],inactive
ClC(Cl)(Cl)Br,Potency,[1],inactive
same,Potency,[2],inactive
same,Potency,[3],inactive
same,Potency,[4],inactive
same,Potency,[5],inactive
same,Potency,[6],inactive
same,Potency,[7],inactive
same,Potency,[8],inactive
same,Potency,[9],inactive
same,Potency,[10],inactive
same,Potency,[11],inactive
same,Potency,[12],inactive
same,Potency,[13],inactive
same,Potency,[14],inactive
same,Potency,[15],inactive
same,Potency,[16],inactive
same,"activity change, negative = inhibition",[17],0.761% [at 18.9 µM]
same,Potency,[18],inactive
same,Potency,[19],inactive
same,Potency,[20],inactive
N#CC1(N=NC2(C#N)CCCCC2)CCCCC1,Potency,[1],inactive
same,Potency,[2],inactive
same,Potency,[3],inactive
same,Potency,[4],inactive
same,Potency,[5],inactive
same,Potency,[6],inactive
same,Potency,[7],inactive
same,Potency,[8],inactive
same,Potency,[9],inactive
same,Potency,[10],inactive
same,Potency,[11],inactive
same,Potency,[12],inactive
same,Potency,[13],inactive
same,Potency,[14],inactive
same,Potency,[15],inactive
same,Potency,[16],inactive
same,Potency,[17],inactive
same,Potency,[18],inactive
same,Potency,[19],inactive
